Measurements taken from PubChem BioAssay.

Key:
[1] = tested on: Human papillomavirus type 1a protein E7 (residues 44-93); assay: HPV1a E7 fragment binders on microarrays, primary screen, biochemical, small-molecule microarray, residues 44-93, 635 nm fluorescence (AID 1108); settings: small-molecule microarray binding, fluorescence 635 nm; higher = more signal;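 also: E7 fragment applied at 1 µg/mL in TBST for 1 h at 4 C; score combines spot fluorescence with its signal to noise ratio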
[2] = modulators of HCV replicon luciferase signal, primary screen, HCV replication inhibitor project, Huh7 cells, luciferase reporter (AID 1109); settings: 48 h, higher = more signal;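 also: huh7 hepatoma cells harbouring a luciferase neomycin HCV replicon reporter; luciferase luminescence as measure of HCV replicon replication; test concentration not given here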
[3] = target: Left-right determination factor 2 (Homo sapiens) (UniProt O00292); assay: LEFTY2 binders on small-molecule microarrays, primary screen, biochemical, small-molecule microarray, 635 nm fluorescence scan (AID 1110); settings: LEFTY2 binding, higher = more signal
Chain of Left-right determination factor 2 (Homo sapiens) (O00292 whole entry, looked up): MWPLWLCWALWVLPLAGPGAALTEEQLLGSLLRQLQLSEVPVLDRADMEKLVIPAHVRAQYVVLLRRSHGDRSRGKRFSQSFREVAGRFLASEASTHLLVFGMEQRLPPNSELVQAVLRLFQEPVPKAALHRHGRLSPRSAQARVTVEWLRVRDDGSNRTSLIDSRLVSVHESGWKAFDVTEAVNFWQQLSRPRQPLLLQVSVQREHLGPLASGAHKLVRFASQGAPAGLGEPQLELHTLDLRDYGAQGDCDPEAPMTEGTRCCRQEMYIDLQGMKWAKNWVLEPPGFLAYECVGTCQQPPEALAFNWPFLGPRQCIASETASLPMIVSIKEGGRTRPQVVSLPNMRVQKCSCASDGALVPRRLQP

[4] = target: Calmodulin-1 (Homo sapiens) (UniProt P0DP23); assay: CALM1 binders on microarrays, EGTA buffer, profiling panel, biochemical, small-molecule microarray, Cy5-labelled CALM1 (AID 1111); settings: Cy5-CALM1 binding fluorescence, higher = more signal;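 also: labelled calmodulin applied in Tris saline Tween buffer holding calcium plus EGTA and DTT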
[5] = target: Calmodulin-1 (Homo sapiens) (UniProt P0DP23); assay: calcium-bound CALM1 binders on microarrays, profiling panel, artefact control for SMM control-protein annotation, biochemical, small-molecule microarray, Cy5-labelled CALM1, plus calcium (AID 1112); settings: Cy5-CALM1 binding fluorescence, higher = more signal;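 also: score merges spot fluorescence with signal to noise from triplicate slides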
[6] = small-molecule microarray binders of probe aWnt5a, primary screen, biochemical, biotinylated probe, 635/667 nm fluorescence (AID 1113); settings: higher = more signal;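 also: score merges 667 nm fluorescence intensity with signal-to-noise per printed feature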
[7] = small-molecule microarray binders of probe aShh, primary screen, biochemical, biotinylated probe, 635/667 nm fluorescence (AID 1114); settings: higher = more signal;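 also: probe is biotin-labelled aShh protein from a stem cell growth factor screen; measures binding of labelled protein to compounds printed on the slide; score merges feature fluorescence at 667 nm with signal-to-noise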
[8] = small-molecule microarray binders of probe aNog, primary screen, biochemical, biotinylated probe, 635/667 nm fluorescence (AID 1115); settings: higher = more signal;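 also: probe is biotinylated aNog protein used at 0.15 µg/mL for 1 h at 4 C; z-score combines 667 nm fluorescence of each spot with its signal to noise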
[9] = target: Torsin-1A-interacting protein 1 (Homo sapiens) (UniProt Q5JTV8); assay: LAP1 binders from COS7 cell lysate, primary screen, small-molecule microarray, 635/667 nm fluorescence (AID 1116); settings: COS7-hLAP1 lysate binding, 635 nm fluorescence, higher = more signal
Chain of Torsin-1A-interacting protein 1 (Homo sapiens) (Q5JTV8 whole entry, looked up): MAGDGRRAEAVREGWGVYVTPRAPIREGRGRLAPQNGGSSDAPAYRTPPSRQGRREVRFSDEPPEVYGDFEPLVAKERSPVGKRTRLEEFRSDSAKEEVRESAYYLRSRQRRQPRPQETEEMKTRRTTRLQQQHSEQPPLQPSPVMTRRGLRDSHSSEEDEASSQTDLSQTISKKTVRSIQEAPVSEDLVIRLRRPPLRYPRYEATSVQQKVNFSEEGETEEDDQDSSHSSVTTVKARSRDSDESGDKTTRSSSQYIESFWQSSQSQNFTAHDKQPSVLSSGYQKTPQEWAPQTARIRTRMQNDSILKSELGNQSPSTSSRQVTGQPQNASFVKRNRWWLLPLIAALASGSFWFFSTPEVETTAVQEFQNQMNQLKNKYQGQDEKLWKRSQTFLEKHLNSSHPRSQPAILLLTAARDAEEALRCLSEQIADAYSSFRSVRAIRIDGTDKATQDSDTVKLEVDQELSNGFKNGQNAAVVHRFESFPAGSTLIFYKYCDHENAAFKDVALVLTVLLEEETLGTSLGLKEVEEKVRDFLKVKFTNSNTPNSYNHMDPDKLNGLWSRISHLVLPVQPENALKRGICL

[10] = target: Alpha-bungarotoxin (Bungarus multicinctus) (UniProt P60615); assay: alpha-bungarotoxin binders on microarray, profiling panel, artefact control for SMM control protein annotation, biochemical, small-molecule microarray, Alexa647 label, 635/667 nm fluorescence (AID 1117); settings: alpha-BTX-A647 binding fluorescence, higher = more signal
Chain of Alpha-bungarotoxin (Bungarus multicinctus) (P60615 whole entry, looked up): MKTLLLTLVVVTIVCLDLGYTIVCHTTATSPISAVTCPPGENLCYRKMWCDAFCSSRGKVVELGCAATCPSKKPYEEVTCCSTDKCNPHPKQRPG

SMILES	composite z-score [1]	z-score [2]	composite z-score [3]	composite z-score [4]	composite z-score [5]	composite z-score [6]	composite z-score [7]	composite z-score [8]	composite z-score [9]	composite z-score [10]
CCN1C(=O)[C@H]2[C@H]3[C@H](O)[C@H](O)CC(=NOC[C@@H](O)COCc4ccco4)[C@H]3CC[C@H]2C1=O	0.296	-0.389	1.41	-2.21	-2.59	-0.216	-0.2	-0.878	-0.0551	-0.441
CC(CCN1CCCc2nc(C)c(C)cc21)=NO[C@H](C)c1cn([C@@H]2COC[C@H]2O)nn1	0.839	0.0504	0.831	-0.253	-0.718	-0.0478	0.0611	-0.158	0.695	0.102
CC(C)(C)N1C(=O)[C@H]2[C@@H]3C(=CC[C@H]2C1=O)C(=O)[C@H]1O[C@H]1[C@H]3O	-2.12	-4.79	0.341	-1.08	-1.48	-0.0735	-0.273	-0.571	-0.139	-0.0321
CC(=O)OC[C@H]1O[C@H](CC=NO[C@@H](C)c2cc(-c3c(C)cc(C)cc3C)no2)C=C[C@@H]1OC(C)=O	-0.0612	-0.83	-0.111	-0.176	0.0084	-0.208	-0.223	-0.135	-0.502	0.753
CCOC(=O)[C@H](Cc1ccccc1)NC(=O)CCC1CC(OC(=O)NCc2cccc3ccccc23)CC2(CCCC(COC(=O)NCCc3ccc(Cl)cc3)O2)O1 (stereo not given in full)	1.02	0.246	0.366	1.14	-0.369	-0.0738	-0.153	0.793	0.289	0.429
C[C@@H](c1ccccc1)N1C(=O)[C@H]2[C@H]3[C@H](O)[C@H](O)CC(=NOCc4ccccc4)[C@@H]3CC[C@H]2C1=O	-0.233	-0.701	0.11	-0.38	-0.0198	0.0061	-0.276	0.593	0.348	0.993
CCOC(=O)[C@H](Cc1ccccc1)NC(=O)CCC1CC(OC(=O)NCc2ccc3c(c2)OCO3)CC2(CCCC(COC(=O)NCCOc3ccccc3)O2)O1 (stereo not given in full)	1.24	-0.682	0.753	0.505	-0.166	-0.15	-0.223	-0.0047	0.301	0.495
CC(C)=NOC[C@@H](O)[C@H]1O[C@@H]2OC(C)(C)O[C@@H]2[C@H]1O	0.855	0.674	0.989	0.0985	-0.29	0.163	0.0952	-0.191	0.243	0.154
COC(OC)[C@@H](C)[C@H](OC)[C@@H](C)[C@H](OC)c1ccccc1	-0.567	0.928	0.4	-1.15	-0.647	-0.225	-0.273	0.108	0.0678	-0.0469
C[C@H]1CC[C@H]2C(=O)O[C@H](CO)CN2[C@@H]1c1ccc(Br)cc1	0.33	-0.0002	0.217	-0.25	-0.445	-0.213	-0.276	-0.234	-0.138	0.126
CO[C@H]1COC(=O)[C@H](CCSC)NC(=O)CC=C[C@@H](C)[C@H](OC)COC(=O)[C@@H](OCc2ccccc2)C=C[C@@H]1C	0.176	-1.4	0.753	-0.841	-1.69	-0.159	-0.221	-0.483	0.0829	-0.531
C=CC[C@@H]1C=C[C@H](ON=CC[C@@H]2C=C[C@H](OC(C)=O)[C@@H](COC(C)=O)O2)[C@@H](CO)O1	1.25	0.563	0.514	0.501	-0.0909	0.423	0.113	-0.467	0.223	1.86
COC(=O)[C@H](C)NC(=O)CCC1CC(OC(=O)NCc2ccc3c(c2)OCO3)CC2(CCCC(COC(=O)NCc3ccccc3)O2)O1 (stereo not given in full)	1.25	0.188	0.508	0.202	-0.558	-0.001	-0.0709	-0.258	0.179	0.159
CC(C)[C@@H](OCc1ccccc1)[C@H](C)C=NOC[C@@H](O)[C@H]1O[C@@H]2OC(C)(C)O[C@@H]2[C@H]1O	0.436	-1.75	0.413	0.178	-0.606	-0.15	-0.634	0.848	0.145	0.278
CC(C)CN1CCc2nc(-c3ccccc3)c3c(c2C1)CO[C@@H](C)C3	1.01	-0.791	0.881	0.566	0.32	-0.0285	0.0751	-0.149	0.152	0.365
CO[C@@H]1COC(=O)[C@H](CCSC)NC(=O)CC=C[C@@H](C)COC(=O)[C@@H]2CCCN2C(=O)CC=C[C@H]1C	-0.427	-0.522	0.857	-0.776	-1.36	-0.0276	0.0278	-0.036	0.771	-0.245
CCOC(=O)[C@H](CC(C)C)NC(=O)CCC1CC(OC(=O)NCc2ccc3c(c2)OCO3)CC2(CCCC(COC(=O)NCCOc3ccccc3)O2)O1 (stereo not given in full)	1.35	-1.07	0.715	-0.0232	-0.466	0.0232	-0.0289	-0.404	0.303	0.905

SMILES	composite z-score [1]	z-score [2]	composite z-score [3]	composite z-score [4]	composite z-score [5]	composite z-score [6]	composite z-score [7]	composite z-score [8]	composite z-score [9]	composite z-score [10]
CON=C(C)CCN1CCCCc2nc(C)c(C)cc21	-0.111	-0.319	0.679	-0.327	-0.817	0.11	-0.147	-0.337	0.445	-0.0996
CC(C)CON=C1C[C@@H](O)[C@@H](O)[C@@H]2[C@@H]3C(=O)N(c4ccc(F)cc4F)C(=O)[C@@H]3CC[C@@H]12	0.463	-0.049	0.339	0.0012	-0.541	-0.0368	-0.279	-0.0563	0.142	0.421
CO[C@@H](C1CCCCC1)[C@@H](C)[C@H](OCc1cccc(Br)c1)[C@@H](C)CO	-0.18	-1.88	0.481	-0.434	0.318	-0.139	-0.0709	0.0649	0.0682	-0.378
C[C@H]1CC[C@H]2C(=O)N[C@H](Cc3ccccc3)C(=O)N2[C@@H]1c1ccccc1	-1.38	-0.283	0.395	-0.742	-0.194	-0.127	0.37	-0.0428	0.51	-0.009
COC(=O)[C@H](Cc1ccccc1)NC(=O)[C@@H](C)CO	-0.0054	-0.499	0.597	-0.597	-0.32	-0.034	0.214	0.376	0.763	0.0296
O=C1C=C[C@@H](O)[C@@H]2[C@@H]3C(=O)N(Cc4ccc5c(c4)OCO5)C(=O)[C@@H]3CC[C@@H]12	0.701	-0.322	0.57	-0.112	-0.508	-0.147	-0.0626	-0.238	-0.127	0.123
COC(=O)[C@H](C)NC(=O)CCC1CC(OC(=O)NCCc2ccc(F)cc2)CC2(CCCC(COC(=O)NCCOc3ccccc3)O2)O1 (stereo not given in full)	1.36	-0.213	0.781	1.55	0.236	0.055	0.123	-0.109	0.928	0.837
C[C@@H]1CC[C@@H](C(=O)O)N[C@H]1c1cccc(N2CCOCC2)c1	0.456	0.47	0.436	-0.101	-0.0411	-0.0758	-0.262	-0.324	0.513	0.851
CC(C)(C)N1C(=O)[C@H]2[C@H]3[C@H](O)[C@H](O)CC(=NOC[C@@H](O)COCc4ccco4)[C@H]3CC[C@H]2C1=O	0.39	0.61	-0.203	-0.0051	-0.333	-0.147	-0.0471	0.0868	0.706	1.15
O=C1[C@H]2[C@H]3[C@H](O)[C@H](O)CC(=NOC[C@@H](O)COCc4ccco4)[C@@H]3CC[C@H]2C(=O)N1c1cccc(Oc2ccccc2)c1	-0.645	-0.739	0.103	0.0705	-0.511	-0.0758	-0.289	-0.29	-0.0841	0.534
CCCNC(=O)OC[C@H]1O[C@H](CCON=C[C@@H](C)[C@H](OCc2ccccc2)C(C)C)C=C[C@@H]1Oc1ccc(OC)cc1	0.427	-2.17	0.182	-0.755	-0.515	-0.156	-0.484	-0.196	-0.163	0.297
O=C1[C@H]2[C@H]3[C@H](O)[C@H](O)CC(=NOC[C@@H](O)COCc4ccco4)[C@@H]3CC[C@H]2C(=O)N1C1CCCCC1	0.814	-0.337	0.72	-0.608	-1.66	-0.124	-0.206	-0.5	0.289	-0.0636
CON=C1c2cc(OC)ccc2O[C@H](c2cccc(OC)c2)[C@H]1O	0.365	7.91	0.601	-0.332	-0.729	-0.0165	0.172	-0.0211	0.646	-0.0531
CCOC(=O)CCN1C(=O)[C@H]2[C@H]3[C@H](O)[C@H](O)CC(=NNC(=O)OCc4ccc(OC)cc4)[C@H]3CC[C@H]2C1=O	0.451	-2.44	0.214	-0.211	-0.509	0.0243	0.0121	0.0236	-0.176	0.354
CCN(CC)CC(O)CN1CCCCc2nc(C)c(C)cc21 (stereo not given)	-0.0592	0.932	0.31	-0.397	-0.125	-0.129	-0.138	-0.0137	0.579	0.695
CCN1C(=O)[C@H]2[C@H]3[C@H](O)[C@H](O)CC(=NO[C@@H](C)c4cc(-c5c(C)cc(C)cc5C)no4)[C@@H]3CC[C@H]2C1=O	1.02	-0.946	0.685	0.224	-0.525	-0.0799	-0.0146	-0.177	0.952	1.02
